Screens as filed in PubChem BioAssay.
AmpC inh no detg: qHTS Inhibitors of AmpC Beta-Lactamase (assay without detergent); AID 485341, 2010; AmpC nitrocefin hydrolysis, absorbance 480 nm, 0.0001% Triton; Potency, µM (doses to about 57.1 µM), for inactives: at the highest dose activity change, negative = inhibition, hits mostly inhibitors; 0.52% of 330,000 active;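 further: potency means the concentration at half of the fitted maximal effect; plate controls were no compound for no effect and no enzyme for full effect; nearly all actives have a fitted effect of over 20% in size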
Target sequence (P00811 whole entry, looked up): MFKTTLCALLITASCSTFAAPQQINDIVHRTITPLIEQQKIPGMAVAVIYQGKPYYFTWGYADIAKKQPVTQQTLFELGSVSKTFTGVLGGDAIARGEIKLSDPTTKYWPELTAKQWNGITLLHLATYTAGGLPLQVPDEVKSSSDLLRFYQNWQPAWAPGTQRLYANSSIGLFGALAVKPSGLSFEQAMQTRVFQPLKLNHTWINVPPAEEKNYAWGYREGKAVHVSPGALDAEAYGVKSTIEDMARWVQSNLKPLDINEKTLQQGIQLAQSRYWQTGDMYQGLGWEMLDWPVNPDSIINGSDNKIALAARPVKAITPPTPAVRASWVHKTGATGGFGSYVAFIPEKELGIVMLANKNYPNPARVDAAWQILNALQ
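AmpC (5.3 nM in the dispensed reagent) in 20 mM phosphate pH 7.0 with 0.01% (detergent screen) or 0.0001% Triton X-100 was preincubated with compounds for 15 min at room temperature. Nitrocefin was then added from an 800 uM solution, and hydrolysis was followed at 480 nm.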
Shiga toxin inh: A qHTS for Small Molecule Inhibitors of Shiga Toxin | 9.2% of 290,000 active | inhibition, % at 38.7 µM | Vero cells, Shiga toxin protein synthesis inhibition reporter; in the data active means inhibition mostly above about 28%, no sharp cut-off; inactive means mostly below about 43%; further: 0% is about no effect
AmpC detergent: qHTS Inhibitors of AmpC Beta-Lactamase (assay with detergent); P00811; AmpC hydrolysis of nitrocefin, absorbance 480 nm, 0.01% Triton; Potency, µM (titrated, usually from 114 µM), without a hit: top-dose activity change, negative = inhibition, most hits filed as inhibitors; 0.041% of 370,000 active; AID 485294, 2010;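 further: potency means the concentration at half of the fitted maximal effect; 0% = no-compound wells and -100% = no-enzyme wells; nearly all actives have a fitted effect of over 25% in size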
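20 mM phosphate pH 7.0 + 0.01% (detergent screen) or 0.0001% Triton X-100; 5.3 nM AmpC reagent; cpd preinc 15 min RT; nitrocefin (800 uM stock) to start; A480 q20 s × 4 min; Activity was normalised to no-enzyme and no-compound control wells.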
NS1 function inh: qHTS Assay for Inhibitors of Influenza NS1 Protein Function | Potency, µM (doses to about 46.1 µM), for inactives: top-dose activity, positive = more growth | 0.4% of 270,000 active; calls by dose curve; further: potency means the concentration at half of the fitted maximal effect; actives are rising curves; nearly all actives have a fitted effect of over 50% in size
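In this qHTS, NS1 from influenza A is expressed in budding yeast, where it slows growth. Cells are switched from glucose to 2% galactose medium (pH 6.0, -URA), treated with compound, and growth recovery is read at OD600.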
CHX counter: Cycloheximide Counterscreen for Small Molecule Inhibitors of Shiga Toxin | 12% of 300,000 active | cell reporter, cycloheximide protein synthesis inhibition counterscreen | AID 2314, 2010 | max response, %; in the data active means max response mostly above about 13%, no sharp cut-off; inactive means mostly below about 14%; further: read at 38.3 µM for the half of the compounds with a filed dose; 0% is about no effect
Active calls of the source: *; ? = inconclusive; / = not tested or not shown; + = active, no number; [ ] = another dose, or the depositor's remark. Only a selection was taken, and hits are over-represented in it overall. Unless noted, the call rests on the fitted dose curve; in most records, active means well fitted curve in the direction sought with a large enough effect; inconclusive means small, poorly fitted or top-dose-only effect, or another doubt; inactive means no such curve, though single readings can be large; an effect the other way counts as inactive or inconclusive.

SMILES	AmpC inh no detg	Shiga toxin inh	AmpC detergent	NS1 function inh	CHX counter
Cc1ccc(C)c2sc(NC(=O)C3CC3)nc12	-30%	-3	-8%	-29%	1
O=C(Cn1cc(S(=O)(=O)N2CCN(c3ccccc3F)CC2)c2ccccc2c1=O)Nc1ccc(F)cc1Cl	/	/	4%	/	/
O=C(/C=C/Nc1cccc(C(F)(F)F)c1)c1ccc(Oc2ncccn2)cc1	60%	87*	-5%	0%	47*
CC1(OC(=O)CCc2ccccc2)C(=O)C=C2C=C3CCCN3C=C2C1=O (stereo not drawn)	39%	20	-2%	4%	-2
O=C(NC1CCCCC1)c1noc2c1CCCCC2	-18%	72*	-3%	-10%	39*
CCC(=NCc1ccco1)c1c(C(F)(F)F)[nH]n(-c2nc3ccccc3s2)c1=O	-19%	52*	0%	1%	45*
CCOc1ccc(-c2cc(C(F)(F)F)c(C#N)c(SCC(=O)Nc3ccccc3)n2)cc1	/	/	25%	/	/
O=c1ccc2ccc(OCc3nnc(-c4ccccc4Br)o3)cc2o1	-17%	43*	3%	0%	18
O=C(CC1N=C2c3ccccc3N=C(SCc3ccc(Cl)cc3)N2C1=O)NCc1ccco1 (stereo not drawn)	38%	24	-15%	9%	20*
Cc1cccc(-c2nnc(SCC(=O)N3CCOCC3)o2)c1	-19%	71*	?	2%	21*
O=C(Nc1ccc([N+](=O)[O-])cc1)Nc1nc(-c2ccc(Cl)s2)cs1	-12%	20	?	28%	3
Cc1ccc(/C=N/n2cnc3sc(C)c(C)c3c2=O)o1	-18%	47	-2%	-2%	26*
COc1ccc(C(=O)N2N=C(c3cccs3)CC2c2ccccc2O)cc1 (stereo not drawn)	-41%	14	-2%	-26%	9
CCOc1ccc(OCCn2c(=S)[nH]c3ccccc32)cc1	-29%	-4	-1%	16%	2
COc1ccc2c(=O)c(C(=O)NCCc3ccccc3)c[nH]c2c1	-33%	18*	-15%	19%	25*
Cc1nc(NC(=O)c2ccccc2O)sc1C	-13%	41	1%	-10%	18*
CCC[C@@H]1CC(C(=O)NC(C2O[C@H](SC)C(OP(=O)(O)O)[C@H](O)[C@H]2O)[C@H](C)Cl)N(C)C1 (stereo partly drawn)	/	-9	/	/	-3
CCOC(=O)c1c(C)[nH]c(C(=O)COC(=O)[C@H](C)NC(=O)c2ccccc2Cl)c1C	-7%	49*	-1%	-9%	28*
O=C(CC(=O)Nc1ccccc1[N+](=O)[O-])Nc1ccccc1[N+](=O)[O-]	-45%	-12	0%	-1%	-1
COc1cc(CNCc2cccs2)ccc1OCc1cccs1	-10%	-8	1%	-1%	17
O=C(CCC(=O)N1CCN(c2cccc(Cl)c2)CC1)N1CCN(c2ccccc2)CC1	183%	-14	-9%	?	-3
Cc1ccc(N2C(=O)c3n[nH]c(C)c3C2c2ccco2)cc1 (stereo not drawn)	-42%	73*	?	-9%	37*
COc1ccc(S(=O)(=O)N(CCc2ccccc2)CC(N)=O)cc1	11%	-13	-6%	-2%	1
CCc1ccc(C(=O)COC(=O)c2ccccc2OC)cc1	31%	133*	1%	-32%	43*
CCOC(=O)Cn1c(=O)oc2cc(S(=O)(=O)N(C)c3cccc(C)c3)ccc21	27%	-14	6%	0%	0
SMILES	AmpC inh no detg	Shiga toxin inh	AmpC detergent	NS1 function inh	CHX counter
CCOc1ccc2nc(NC(=O)CN3CCN(CC)CC3)sc2c1	1%	17	-1%	16%	12
CN1CCN(S(=O)(=O)c2ccc(NC(=O)Nc3cccc(Cl)c3)cc2)CC1	-22%	11	-10%	-17%	16*
COc1ccccc1OCC(=O)/C=C1/N(C)c2ccccc2C1(C)C	10%	11	2%	-4%	9
CC(C)C[C@H](NC(=O)OC(C)(C)C)c1nnc(SCc2cccc(F)c2)o1	28%	27*	4%	-51%	9
CCc1cc(=S)n2c([nH]c3ccccc32)c1C#N	-32%	52*	-10%	/	9
CC(=O)Nc1ccc(S(=O)(=O)N2CCN(CCC#N)CC2)cc1	45µM*	-2	?	-7%	-3
N=c1oc2ccccc2cc1-c1nc(-c2ccccc2)cs1	-9%	45*	-1%	15%	42*
Cc1ccc(-c2nc(NC(=O)CSc3ncn[nH]3)ns2)cc1	-8%	59*	3%	-2%	16*
Cc1nn(C)c(C)c1C(C)NC(=O)c1cc(COc2ccc(F)c(F)c2)on1 (stereo not drawn)	86%	47*	-6%	3%	33*
CC(C)c1ccc(NC(=O)/C(C#N)=C/c2ccncc2)cc1	31%	18*	-5%	-6%	26*
CN(C)c1ccc(/C=N/n2cnn(Cc3ccccc3Cl)c2=S)cc1	-42%	97*	?	/	38*
COCC(=O)Nc1cc(C(=O)NCC(C)C)ccc1Cl	-16%	1	-9%	11%	-2
OC[C@H]1O[C@@H](n2cnc3c(NCCc4ccccc4)ncnc32)[C@H](O)[C@H]1O	/	/	/	-15%	/
COc1cccc2c1C(=O)c1c(O)c3c(c(O)c1C2=O)C[C@@](O)(C(=O)CO)C[C@@H]3OC1C[C@@H](N)[C@H](O)[C@H](C)O1 (stereo partly drawn)	/	18	/	/	1
COc1ccc2c(COC(=O)c3n[nH]c4ccccc34)cc(=O)oc2c1	-38%	107*	2%	4%	26*
O=C(O)CNc1ncccc1[N+](=O)[O-]	-13%	-8	?	2%	-2
COc1cccc(C(=O)Nc2ccc(C(=O)NCC(C)C)cc2)c1	-9%	12	-2%	-3%	-5
O=C1NC(=O)/C(=C/c2cccc3ccccc23)S1	-24%	16	2%	-164%	17*
CC(=O)c1cccc(NC(=O)CSc2ccc(-c3ccc4c(c3)OCO4)nn2)c1	-30%	3	?	17%	8
CCc1ccc(CNc2ccc3c(c2)ncn3C)cc1	0%	73*	-10%	-45%	25*
COc1cc(-c2nc(-c3cccc(Cl)c3)c(-c3ccccc3)[nH]2)cc(OC)c1OC	/	/	12%	/	/
O=S1(=O)C2CC3C=CC2(CN1Cc1ccccc1)O3 (stereo not drawn)	/	9	/	/	4
COC(=O)N/N=C/c1cc(C)n(-c2ccc(F)cc2)c1C	-12%	88*	2%	/	37*
CCCCNC(=S)N(C)/N=C/c1sc(N2CCCCC2)nc1-c1cccs1	11µM*	4	-3%	6%	-2
O=C(Nc1nccs1)c1ccc(COc2ccc(Cl)cc2)o1	/	55*	?	-12%	30*
COCCN(C(=O)CSc1nnc(-c2cccc(F)c2)n1N)c1c(N)n(Cc2ccccc2)c(=O)[nH]c1=O	-1%	/	-5%	/	/
Cn1c(SCC(=O)Nc2ccccc2Br)nnc1-c1cnccn1	-17%	-6	-4%	10%	-3
CCN(CC)c1ccc(/C=C2\C(=O)c3ccc(C(=O)O)cc3C2=O)cc1	-15%	+	-8%	-40%	130*
O=C(OCc1c(Cl)cccc1Cl)c1ccccn1	-14%	-18	-8%	-40%	-2
CC(=O)c1ccc(NC(=O)C2Cc3ccccc3CN2C(=O)c2ccccc2)cc1 (stereo not drawn)	-15%	41*	2%	-2%	11*
